40 molecules from PubChem BioAssay (NCATS) can be followed below.

Molecules are shown by their SMILES. Records with an inconclusive call do not appear. Values without a mark were called inactive. Activity calls are given as the source filed them. Calls come from the whole dose curve; as a rule, active = well fitted cell-killing curve with a large enough effect; inconclusive = small, poorly fitted or top-dose-only effect, or effect the other way; inactive = no such curve, though single readings can be large or run the other way.
Potency is the fitted concentration of half-maximal effect.

A short description of this experiment: Quantitative highthroughput screen to assess conditional lethalithy of SEM cells grown in Human Plasma-Like Medium with dialyzed fetal bovine serum (HPLM+ds) (AID 1963882). Note: nearly all actives have a fitted effect of over 35% in size. Particulars: SEM B-ALL cells in HPLM+ds, CellTiter-Glo viability, 48 h; series mostly up to 45.8 µM; viability: at the top concentration. An excerpt: Assay Provider: Jason Cantor Ph.D.
Department of Biochemistry
University of Wisconsin-Madison, Madison, WI, USA
Chemical screening studies have identified drug sensitivities across hundreds of cancer cell lines but most putative therapeutics fail to translate. Discovery and development of drug candidates in models that more accurately reflect nutrient levels in human blood is a major challenge. Here we performed high-throughput screens in conventional versus Human Plasma-Like Medium (HPLM) to identify compounds that were "missed" when screening using the artificial culture condition. Sets of conditional anticancer compounds spanned phases of clinical development and included non-oncology drugs were assessed. […] We also traced conditional phenotypes for several chemotherapeutics to availability of HPLM-specific metabolites and confirmed others for compounds whose reported targets are encoded by nonessential genes. Our findings establish generalizable strategies for exploiting conditional lethality in HPLM to reveal therapeutic candidates and mechanisms of action in cancer cells.
Described herein are the results of each viability screens against three cell lines: NOMO1 (an acute myeloid leukemia cell line); P12-Ichikawa (a T-cell acute lymphoblastic leukemia); and SEM (a B-cell ALL). Each assay was screened using 3 different cell culture media: homemade human plasma-Like medium with 10% dialyzed fetal bovine serum (HPLM+ds); RPMI1640 with 10% untreated FBS and 5mM glucose (RPMI+s); and RPMI1640 with 10% dialyzed fetal bovine serum and 5 mM glucose (RPMI+ds).
PROTOCOL TABLE (as described by Inglese J, Shamu CE and Guy RK. 2007)
SEQUENCE No. (e.g., 1, 2, 3, etc.); […] (e.g., Cells, Incubation, Reagent, etc.); VALUE and DESCRIPTION.
1; Cells; 5 uL; white, solid bottom 1536-well Greiner assay plate.
2; Compounds; 23 nL; Kalypsis pin tool (Wako USA) equipped with a 1536-well pin head to transfer to the assay plates.
3; Incubation; 48 hours; 37C incubation.
4; Reagent; 3 uL; CellTiter Glo (Promega).
5; Incubation; 5 min, room temperature
6; Detection; Luminescence, Viewlux PerkinElmer.
NOTES (numbers refer to Sequence numbers above)
1. Briefly, 5 ul of cell reagent was dispensed using a Multidrop Combi Dispenser. The NOMO1 and SEM cells were plated at 500 cells/well and the P12-Ichikawa line at 1000 cells/well.
2. After seeding the cells, 23 nL of MIPE 4.1 library compounds (in DMSO) were added to each plate using a Kalypsys 1536 Pintool dispenser. Bortezomib at final concentration of […] and DMSO were added to each plate as positive and negative controls respectively. For each screen, MIPE 4.1 compounds were added over an eleven-point concentration range […] in 3-fold dilutions.
3. Each plate was covered with a stainless steel gasketed lid to prevent evaporation and incubated for 48 hour at 37C, 95% relative humidity, and 5% CO2.
4-5. Three microliter CellTilter-GloTM luminescent substrate mix (Promega) reagent was added to the assay plate and incubated at room temperature for 5 min.
6. The luminescence signal was measured using a ViewLux (PerkinElmer) multiplate reader with a 2 second exposure time per plate. Data for each compound were normalized as percent viability such that measurements for DMSO and the empty well controls in each plate were defined as 100% and 0%, respectively.
On the technique in general: Cellular ATP, detected with luciferase, serves as a proxy for viable cell number.
In the case of `O=P1(N(CCCl)CCCl)NCCCO1` (stereo not given), the Potency is 9.35 µM (active).

For the molecule `C[C@@H]1CC[C@H]2[C@@H](C)C(=O)O[C@@H]3O[C@@]4(C)CC[C@H]1[C@]32OO4`, the viability – broadly, a read-out of living cells in per cent, often relative to untreated cells – is 99.3%.

For `O=C1CC[C@@]2(O)[C@H]3Cc4ccc(O)c5c4[C@@]2(CCN3CC2CC2)[C@H]1O5`, the “viability” value is 106%.

For the molecule `CC(=Cc1csc(C)n1)[C@@H]1C[C@H]2O[C@@H]2CCC[C@H](C)[C@@H](O)[C@@H](C)C(=O)C(C)(C)[C@@H](O)CC(=O)O1`, the “viability” value is 18.8%.

In the case of `O=c1[nH]c2ccccc2n1CCCN1CCC(n2c(=O)[nH]c3cc(Cl)ccc32)CC1`, the “viability” value was 90.7%.

For the molecule `Cc1ncc(OC[C@@]2(c3cccc(F)c3)C[C@H]2C(=O)Nc2ccc(F)cn2)c(C)n1`, the “viability” value is 82.7%.

With `CC(C)c1cccc(C(C)C)c1O`, the “viability” value was 98.5%.

For `CCc1c(C(=O)C(N)=O)c2c(OCC(=O)O)cccc2n1Cc1ccccc1`, the “viability” value was 86.5%.

For `Cc1cc(SCc2sc(-c3ccc(C(F)(F)F)c(F)c3)nc2C)ccc1OCC(=O)O`, the “viability” value was 99.5%.

`C#C[C@]1(O)C=C[C@@H]2[C@@H]3CCC4=CC(=O)CC[C@@H]4[C@H]3CC[C@@]21CC`: the “viability” value is 113%.

Regarding `O=C(Oc1ccc([N+](=O)[O-])cc1)N1CCN(Cc2cccc(Oc3ccccc3)c2)CC1`, the “viability” value is 103%.

As for `O=P1(NCCCl)OCCCN1CCCl` (stereo not given), the Potency is 18.7 µM (active).

As for `COc1ccc2c(c[n+](C)c3c4cc5c(cc4ccc23)OCO5)c1OC`, the Potency is 14.8 µM (active).

`CC(C)(C)c1cc(C=C(C#N)C#N)cc(Br)c1O`: the “viability” value is 96%.

Turning to `NC1CC1c1ccccc1` (stereo not given), the “viability” value is 91.5%.

In the case of `C[C@]12CC[C@H]3[C@@H](CCC4=CC(=O)CC[C@@]43C)[C@H]1CC[C@H]2OC(=O)CCC1CCCC1`, the “viability” value is 102%.

As for `Cc1ccccc1-n1c(Cn2ncc3c(N)ncnc32)nc2cccc(C)c2c1=O`, the “viability” value is 104%.

In the case of `CC(C)[C@H]1C(=O)N[C@H](CO)Cc2c[nH]c3cccc(c23)N1C`, the “viability” value is 64.4%.

Consider `c1ccc2c(CN3CCNCC3)cccc2c1`, for which the “viability” value was 86.2%.

For `COC[C@@H](NC(C)=O)C(=O)NCc1ccccc1`, the “viability” value is 90.4%.

For `C[C@]12COC(=O)C[C@@H]1CC[C@@H]1[C@H]2CC[C@@]2(C)[C@H]1CC[C@]2(C)O`, the “viability” value was 96.1%.

`COc1cc(C(=O)N2CC[C@@H](O)[C@@H](N)C2)cc2nc(-c3cc4ccccc4n3CC3CC3)n(C)c12`: the Potency is 1.32 µM (active).

Take `COC(=O)[C@@H](N)CCCN=C(N)N[N+](=O)[O-]`: the “viability” value was 101%.

Consider `C[C@]12CC[C@H](O)CC1=CC[C@H]1[C@H]3CCC(=O)[C@@]3(C)CC[C@@H]12`, for which the “viability” value was 101%.

As for `Cc1sc2c(c1C)C(c1ccc(Cl)cc1)=N[C@@H](CC(=O)OC(C)(C)C)c1nnc(C)n1-2`, the Potency is 0.166 µM (active).

For the molecule `CC(C)(O)C(=O)Nc1ccc([N+](=O)[O-])c(C(F)(F)F)c1`, the “viability” value was 93.8%.

Take `Cc1[nH]nc2ccc(-c3cncc(OC[C@@H](N)Cc4c[nH]c5ccccc45)c3)cc12`: the Potency was 0.187 µM (active).

Take `CCOC(=O)Nc1ccc(NCc2ccc(F)cc2)cc1N`: the “viability” value was 97.3%.

As for `NCC1(CC(=O)O)CCCCC1`, the “viability” value is 103%.

Take `CCOP(=O)(OCC)C(C)NC(=O)N(CCCl)N=O` (stereo not given): the “viability” value is 81.8%.

In the case of `C[C@]12CC[C@@H]3[C@@H](CCC4=CC(=O)CC[C@@H]43)[C@@H]1CC[C@@H]2OC(=O)CCc1ccccc1`, the “viability” value is 90.5%.

For the molecule `CC(C)(C)[C@]1(O)C[C@@H]2OC(=O)C[C@@]23C(=O)O[C@@H]2OC(=O)[C@H](O)C213` (stereo not given in full), the “viability” value is 103%.

Regarding `O=C(O)c1nn(Cc2ccc(Cl)cc2Cl)c2ccccc12`, the “viability” value is 67.4%.

For `CCOC(=O)c1cncn1[C@H](C)c1ccccc1`, the “viability” value was 95.1%.

`CN(C)CCN(C)CCc1ccc(Cl)c(Cl)c1`: the “viability” value is 90.6%.

On to `CN(C)CCc1ccc(O)cc1`, for which the “viability” value was 94.1%.

With `C#CC1(O)CCC2C3CCC4=CC(=O)CCC4(C)C3CCC21C` (stereo not given), the “viability” value is 107%.

Turning to `CCCCCC[C@H]1C(=O)O[C@H](C)[C@H](NC(=O)c2cccc(NC=O)c2O)C(=O)O[C@@H](C)[C@@H]1OC(=O)CC(C)C`, the “viability” value was 85.9%.

Regarding `CC(N[C@H]1C[C@H]1c1ccccc1)c1ccc2c(c1)OCCO2` (stereo not given in full), the “viability” value was 91.8%.

As for `O=c1cccc2n1CC1CNC[C@H]2C1`, the “viability” value is 92.5%.
